Inconclusive results are not listed. Active and inactive are the calls of the source. Calls come from the whole dose curve; as a rule, active = well fitted cell-killing curve with a large enough effect; inconclusive = small, poorly fitted or top-dose-only effect, or effect the other way; inactive = no such curve, though single readings can be large or run the other way.
Potency is the fitted concentration of half-maximal effect.

A short description of the test: Quantitative High-Throughput drug screen in 47 multiple myeloma cell lines against the NCATS MIPE library collection: OPM1_PLB cell viability assay (AID 1918989). Note: nearly all actives have a fitted effect of over 40% in size. Particulars: CellTiter-Glo, 48 h; series mostly up to 45.8 µM. Summed up:
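Viability after 48 h drug exposure was measured as ATP-dependent luminescence. Cells, 500 per well, sat at 37 °C under 5% CO2; DMSO wells set 100%, media-only wells 0%.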
Regarding `CCn1c(-c2nonc2N)nc2c(C#CC(C)(C)O)ncc(OC[C@H]3CCCNC3)c21`, the Potency was 0.148 µM (active).

Turning to `Cc1[nH]c(=O)c(C#N)cc1-c1ccncc1`, the Potency is 16.6 µM (active).

`NC(=O)c1ccc(I)c([N+](=O)[O-])c1`: the Potency is 23.5 µM (active).

For `N[C@@H]1CONC1=O`, the Potency entry was “inactive”.

Regarding `CCc1cc(Nc2nccc(-c3c(-c4ccc(OC)c(C(=O)Nc5c(F)cccc5F)c4)nc4ccccn34)n2)c(OC)cc1N1CCC(N2CCN(S(C)(=O)=O)CC2)CC1`, the Potency is 14.8 µM (active).

On to `CCOc1ccc(Cc2cc([C@@H]3O[C@H](CO)[C@@H](O)[C@H](O)[C@@H]3O)ccc2Cl)cc1`, for which the Potency was 14.8 µM (active).

Take `OCCn1cc(-c2cnc3nnn(Cc4ccc5ncccc5c4)c3n2)cn1`: the Potency entry is “inactive”.

Regarding `C[C@]1(c2nc3c(C(N)=O)cccc3[nH]2)CCCN1`, the Potency result is “inactive”.

With `Fc1ccc(Cl)cc1-c1nc(Nc2ccncc2)c2nccnc2n1`, the Potency is 14.8 µM (active).

For the compound `CN(C(=O)c1ccc(F)cc1C(F)(F)F)C1CCN(c2nnc(-c3ccnn3C)c3ccccc23)CC1`, the Potency entry was “inactive”.

For `CN(C)c1ccc(Nc2nc(N)n(C(=O)c3c(F)cccc3F)n2)cc1`, the Potency is 5.26 µM (active).

On to `CNC[C@H](O)c1cccc(O)c1`, for which the Potency result is “inactive”.

Regarding `N=c1nc(N2CCCCC2)cc(N)n1O`, the Potency was 16.6 µM (active).

For the compound `CC(C)(C)NCC(O)c1ccc(O)c(CO)c1` (stereo unspecified), the Potency result was “inactive”.

As to `CC1(C)CNc2cc(NC(=O)c3cccnc3NCc3ccncc3)ccc21`, the Potency result was “inactive”.

For `O=C1[C@H](Cc2ccc(O)cc2)N2C(=O)CCN(C(=O)NCc3ccccc3)[C@H]2CN1Cc1cccc2ccccc12`, the Potency was 8.33 µM (active).

As for `Cc1ccnc(NS(=O)(=O)c2ccc(NC(=O)Nc3ccc(S(=O)(=O)Nc4nccc(C)n4)cc3)cc2)n1`, the Potency is 18.7 µM (active).

As to `COCC(=O)NCC=Cc1ccc2ncnc(Nc3ccc(Oc4ccc(C)nc4)c(C)c3)c2c1`, the Potency is 18.7 µM (active).

With `CNCc1ccc(-c2[nH]c3cc(F)cc4c3c2CCNC4=O)cc1`, the Potency entry is “inactive”.

Consider `Cc1cn[nH]c1`, for which the Potency was 1.66 µM (active).

For `CC(C=CC1=C(C)CCCC1(C)C)=CC=CC(C)=CC(=O)O`, the Potency was 8.33 µM (active).

In the case of `O=C1CCc2cc(OCCCCc3nnnn3C3CCCCC3)ccc2N1`, the Potency result is “inactive”.

Take `CCOc1cc(N2CCC(O)CC2)ccc1Nc1ncc2c(n1)N(C)c1ccccc1C(=O)N2C`: the Potency was 2.96 µM (active).

With `Cc1cc(Nc2nc(N[C@@H](C)c3ncc(F)cn3)ncc2Cl)n[nH]1`, the Potency is 18.7 µM (active).

`COc1ccc([C@@H]2CC(=O)c3c(O)cc(O[C@@H]4O[C@H](CO[C@@H]5O[C@@H](C)[C@H](O)[C@@H](O)[C@@H]5O)[C@@H](O)[C@H](O)[C@@H]4O)cc3O2)cc1O`: the Potency result is “inactive”.

In the case of `O=S(=O)(N=Cc1c(O)ccc2ccccc12)c1cccs1`, the Potency is 7.43 µM (active).

These data come from PubChem BioAssay (NCATS).
